In the library only some 1.2% were active in any assay of this set; here they are far more common.
RTF Ca sens inh: cardiac RTF calcium desensitization | IANBD-labeled cardiac RTF, Ca2+ fluorescence | inhibition, % at 7.15 µM | 0.12% of 340,000 active | AID 493244;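 active = inhibition above the mean inhibition of all tested compounds plus 3 SD, cut at about 17% in these data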;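 note: assay run at fixed EC70 calcium of 1.6 mM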
RTF Ca sens act: cardiac RTF calcium sensitization | activation, % at 7.2 µM | AID 493008 | 0.24% of 340,000 active | IANBD-labeled TnC RTF fluorescence at EC20 calcium; 0% EC20 calcium, 100% full calcium;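 active = activation above the mean over all tested compounds plus 3 SD, cut at about 30% in these data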;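 note: rise in fluorescence read as greater calcium sensitivity of cardiac thin filaments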
eLon inh: inhibitors of E. coli Lon protease; 0.42% of 360,000 active; purified E. coli Lon protease, fluorescence polarization; inhibition, % at 7.94 µM; P0A9M0; in the data active = inhibition above about 13%, passing the limit was not always enough;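 note: 0% = enzyme with probe and DMSO and 100% = no enzyme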
BCLXL inh: Bcl-xL (human) inhibition. GST-Bcl-xL / FITC-Bim BH3 peptide fluorescence polarization. inhibition, % at 10.9 µM. 0.7% of 320,000 active;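 active = inhibition above the mean of all tested compounds plus 3 SD, cutoff set per campaign, cut at about 30% in these data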;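 note: 0% = DMSO wells and 100% = unlabeled Bim-BH3 peptide competitor; inhibitors lower millipolarization by displacing the labeled peptide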
GLD-1 TGE inh: GLD-1-TGE RNA interaction inhibition (C. elegans). Q17339. purified GLD-1 + fluorescein TGE RNA, fluorescence polarization. inhibition, % at 5.96 µM. 0.44% of 320,000 active. AID 2280;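 active = percent inhibition above a per-plate cutoff, the plate mean of test compounds plus 3 SD, cut at about 30% in these data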;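 note: 0% = DMSO wells with GLD-1 and probe and 100% = wells lacking GLD-1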
The depositor's hits bear a star.

Screening O=C(O)c1cccc2cccc(-c3c4ccc(=O)c(O)c-4oc4c(O)c(O)ccc34)c12 returned RTF Ca sens inh 78.8*, RTF Ca sens act -43.6 and eLon inh 10.7.
`NC(=O)c1ccsc1N` gave BCLXL inh 176.7* and GLD-1 TGE inh 118.5*.
For O=C1OC(c2ccccc2)=N/C1=C/c1cccc(OC(=O)c2cccs2)c1 the results were RTF Ca sens inh 2.4, RTF Ca sens act -0.8, eLon inh -1.7, BCLXL inh 4.9 and GLD-1 TGE inh -1.1.
COc1cccc(NC(=O)CNC(=O)N2CC(=O)Nc3ccccc32)c1 was read as RTF Ca sens inh -6.1, RTF Ca sens act 2.4, eLon inh -9.4, BCLXL inh 44.1* and GLD-1 TGE inh 0.7.
`O=C(CSc1cc(Cl)ccc1Cl)NCC(=O)Nc1ccc(F)c(F)c1F` gave RTF Ca sens inh -1.9, RTF Ca sens act -2.3, eLon inh -11.1, BCLXL inh 2.9 and GLD-1 TGE inh -1.3.
For COc1ccc(NC(=O)/C=C/c2cccc(Br)c2)cn1 the results were RTF Ca sens inh -8.5, RTF Ca sens act 11.2, eLon inh 12.4, BCLXL inh 90.6* and GLD-1 TGE inh 67.2*.
CCc1ccc(NC(=O)Cn2nc(C(F)(F)F)c3c2CCC3)cc1 was read as RTF Ca sens inh -6.1, RTF Ca sens act -0.1, eLon inh 3.0, BCLXL inh 1.0 and GLD-1 TGE inh 6.5.
`O=C(NCc1ccc(F)cc1)c1cc(C2CCCCN2C(=O)CCCc2ccccc2)on1` (stereo not given) gave eLon inh -13.7.
Screening Cn1cc(/C=C2\SC(=S)N(NC(=O)c3cccc(Cl)c3)C2=O)c2ccccc21 returned RTF Ca sens inh -34.4, RTF Ca sens act 45.0* and eLon inh -68.0.
COc1ccc(C=C(c2nc3ccccc3s2)c2nc3ccccc3s2)cc1O was read as RTF Ca sens inh -4.7, RTF Ca sens act -6.2, eLon inh 1.1, BCLXL inh 10.7 and GLD-1 TGE inh 31.6*.
`COc1ccccc1N1CCN(S(=O)(=O)c2cn(C)c(=O)n(C)c2=O)CC1` gave RTF Ca sens inh -8.0, RTF Ca sens act -0.1, eLon inh -13.2, BCLXL inh 47.0* and GLD-1 TGE inh -7.9.
For NNc1nc(C(F)(F)F)nc2ccccc12 the results were RTF Ca sens inh -14.9, RTF Ca sens act -1.4, eLon inh 2.8, BCLXL inh -10.1 and GLD-1 TGE inh 2.1.
Screening CCN1C(=O)[C@H]2[C@@H](c3ccc(C)cc3)N3C(=O)N(c4ccc(OC)cc4)C(=O)[C@@]3(Cc3ccc(Cl)cc3)[C@H]2C1=O returned RTF Ca sens inh -6.2, RTF Ca sens act 5.2, eLon inh -6.2, BCLXL inh -2.0 and GLD-1 TGE inh 7.6.
For CCOC(=O)CSc1nc(N2CCOCC2)c2c(c1C#N)CC(C)(C)N(C)C2 the results were RTF Ca sens inh -2.1, RTF Ca sens act 0.1, eLon inh 3.5, BCLXL inh 58.8* and GLD-1 TGE inh 73.0*.
CCn1nc(C)c(/C=N/NC(=O)CSc2ccccn2)c1C was read as eLon inh -0.6, BCLXL inh -3.8 and GLD-1 TGE inh 6.6.
`CCCOc1ccc(-c2c(C(=O)N/N=C(\C)c3cccnc3)nnn2-c2nonc2N)cc1` gave RTF Ca sens inh 6.4, RTF Ca sens act -5.2, eLon inh -0.4, BCLXL inh 0.4 and GLD-1 TGE inh 0.3.
`CCOC(=O)c1c(/N=C/c2ccccc2O)sc2c1CCC2` gave RTF Ca sens inh -14.4, RTF Ca sens act 6.7, eLon inh -9.0, BCLXL inh 8.5 and GLD-1 TGE inh -1.3.
Cc1cc(C)n(-c2ncnc3sc4c(c23)CCCC4)n1 was read as RTF Ca sens inh 0.3, RTF Ca sens act -1.0, eLon inh 1.1, BCLXL inh 3.0 and GLD-1 TGE inh 1.5.
`O=C(NN1C(=O)/C(=C/C=C/c2ccco2)SC1=S)c1ccncc1` gave eLon inh -10.1, BCLXL inh 46.2* and GLD-1 TGE inh 4.2.
